Source: PubChem BioAssay
This is a sample that favours compounds with a hit; in the whole collection about 1.8% have one here.
CendR NRP1 mod = modulators of CendR peptide binding to NRP-1, primary screen, biochemical, fluorescence polarization, uHTS; Neuropilin-1 (Homo sapiens), O14786; FAM-RPARPAR peptide binding to NRP-1; inhibition, % at 25 µM; 0.85% of 360,000 active;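 active = inhibition or corrected inhibition above about 18%, plus a signal ratio from 0.5 to 1.5, limit read from the data, passing the limit was not always enough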
A3G deaminase = APOBEC3G DNA deaminase inhibitors, primary screen, biochemical, fluorescence, single-stranded DNA substrate, uHTS; DNA dC->dU-editing enzyme APOBEC-3G (Homo sapiens), Q9HC16; recombinant A3G, ssDNA deamination FAM/TAMRA fluorescence; inhibition, % at 20 µM; 0.28% of 330,000 active; AID 493012, 2011;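 active = inhibition of at least 40% at 20 µM, with no more than 30% in the related APOBEC3A deaminase screen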;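 note: plate controls were DMSO wells with A3G for no effect and wells lacking A3G enzyme for full effect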
Target sequence (Q9HC16 whole entry, looked up): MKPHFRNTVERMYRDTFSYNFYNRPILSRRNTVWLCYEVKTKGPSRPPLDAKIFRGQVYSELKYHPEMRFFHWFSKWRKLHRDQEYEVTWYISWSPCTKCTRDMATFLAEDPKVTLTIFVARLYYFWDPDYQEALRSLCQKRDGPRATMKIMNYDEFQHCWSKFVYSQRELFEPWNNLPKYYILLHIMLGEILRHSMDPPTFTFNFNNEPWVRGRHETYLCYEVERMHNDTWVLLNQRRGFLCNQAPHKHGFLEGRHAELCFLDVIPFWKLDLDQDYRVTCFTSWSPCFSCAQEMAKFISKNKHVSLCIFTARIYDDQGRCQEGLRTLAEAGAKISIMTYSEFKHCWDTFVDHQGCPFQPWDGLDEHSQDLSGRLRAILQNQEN
APOBEC3A inh = APOBEC3A ssDNA deaminase inhibitors, primary screen, selectivity assay for APOBEC3G inhibitor project, biochemical, FAM/TAMRA oligo cleavage fluorescence. 0.41% of 330,000 active. inhibition, % at 20 µM. DNA dC->dU-editing enzyme APOBEC-3A (Homo sapiens), P31941. AID 493011, 2011. recombinant A3A, FAM/TAMRA ssDNA deamination fluorescence;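 active = at least 40% inhibition at 20 µM here, with at most 30% in a related deaminase screen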;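 note: plate controls were A3A with DMSO for no effect and wells lacking A3A enzyme for full effect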
Target sequence (P31941 whole entry, looked up): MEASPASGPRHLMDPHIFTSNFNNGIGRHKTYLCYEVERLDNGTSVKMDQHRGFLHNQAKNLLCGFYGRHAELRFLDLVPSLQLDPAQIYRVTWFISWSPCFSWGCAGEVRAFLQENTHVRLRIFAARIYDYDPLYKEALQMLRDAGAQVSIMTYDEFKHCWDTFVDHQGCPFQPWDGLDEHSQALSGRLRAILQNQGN
MIN6 prolif = inducers of MIN6 beta-cell proliferation, primary screen, ATP luminescence, uHTS | MIN6 cells proliferation, ATPlite luminescence, 48 h; cells starved in 0.2% serum; 100% = growth in 10% serum | proliferation, % at 10 µM | 0.29% of 330,000 active | AID 2380, 2010;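 active = compounds whose signal lies at least 3.5 SD above the mean of all wells on their plate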;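 note: 0% = DMSO-treated cells in low-serum medium and 100% = 10% serum control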
VLA-4 inh = inhibition in human VLA-4 binding assay, primary screen, VLA-4 allosteric modulator project, MLPCN library, flow cytometry, VLA-4 expressing cells. AID 2557, 2010. 0.2% of 330,000 active. inhibition, % (about 7 µM as worked out from the volumes in the protocol). ligand binding flow cytometry; in the data active = inhibition above about 50%
APOBEC3G confirm = APOBEC3G deaminase inhibitor retest, confirmation, biochemical, fluorescence, single-stranded DNA substrate, single concentration. shares compounds with A3G deaminase. recombinant A3G ssDNA deaminase, UDG/FAM-TAMRA fluorescence. inhibition, % at 20 µM. 72% of 890 active. AID 493152, 2011;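 active = inhibition reaching a set limit in any replicate at 20 µM, the limit being 80% of the first screen's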
UDG ctr A3G = E. coli UDG inhibitors, confirmation, counter-screen for APOBEC3G inhibitor project, biochemical, single concentration, fluorescence, FAM/TAMRA oligo; shares compounds with A3G deaminase; UDG counterscreen; inhibition, % at 20 µM; 710 tested, under 10 active; AID 504715, 2011;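 active = compounds giving 40% or more inhibition at 20 µM in any one of the three replicates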;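 note: plate controls were DMSO wells with UDG and oligo for no effect and DMSO wells lacking both for full effect; inhibitors lower the FAM signal released by uracil excision and alkaline cleavage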
The depositor's hits bear a star.

For COc1ccc(-c2c(-c3ccc(OC)nc3)c3ccccc3n2C)cc1 the results were CendR NRP1 mod -6, A3G deaminase -1, APOBEC3A inh 0, MIN6 prolif -6 and VLA-4 inh -7.
Screening COc1cc(SSc2cc(OC)cc([N+](=O)[O-])c2N)c(N)c([N+](=O)[O-])c1 returned CendR NRP1 mod 14, A3G deaminase 42*, APOBEC3A inh -2, MIN6 prolif -7, VLA-4 inh -4, APOBEC3G confirm 79* and UDG ctr A3G 10.
`COc1ccc(C(=O)N2CCOC2CNC(=O)C(=O)NCc2ccccc2)cc1` (centres undefined) gave CendR NRP1 mod -3.
CCN1C(=NCc2ccccc2)N[C@@H](c2ccccc2)[C@H](C(=O)OC)[C@H]1C was read as CendR NRP1 mod -1, A3G deaminase 32, APOBEC3A inh 55, MIN6 prolif -3 and VLA-4 inh -33.
For C=CCn1c(=N)c(S(=O)(=O)c2ccc(C)c(C)c2)cc2c(=O)n3ccccc3nc21 the results were CendR NRP1 mod -17, A3G deaminase 1, APOBEC3A inh -4, MIN6 prolif 2 and VLA-4 inh 17.
`C[C@H](NC(N)=O)C(=O)Nc1ccc(N2CCOCC2)c(S(=O)(=O)Nc2ccc(Cl)cc2)c1` gave CendR NRP1 mod 3, A3G deaminase 46*, APOBEC3A inh -2, MIN6 prolif -6, VLA-4 inh 1, APOBEC3G confirm 30* and UDG ctr A3G 3.
Screening Cc1ccc(N=c2ssnc2Cl)cc1 returned CendR NRP1 mod 0, A3G deaminase 73*, APOBEC3A inh 5, MIN6 prolif -6, VLA-4 inh 9, APOBEC3G confirm 75* and UDG ctr A3G -3.
Screening O=C(NCCCc1ccccc1)[C@@H]1Cc2ccccc2CN1 returned CendR NRP1 mod 1, A3G deaminase 62*, APOBEC3A inh -6, MIN6 prolif -1, VLA-4 inh -10, APOBEC3G confirm 20* and UDG ctr A3G 5.
`COc1cc(/C=N/NC(=O)c2cc(C3CC3)[nH]n2)ccc1O` gave CendR NRP1 mod -2, A3G deaminase 6, APOBEC3A inh -2, MIN6 prolif -2 and VLA-4 inh 10.
For COc1ccc(S(=O)(=O)N2CCOCC2)cc1NC(=O)CN1C(=O)NC2(CCCC2)C1=O the results were CendR NRP1 mod 8, A3G deaminase -5, APOBEC3A inh 2, MIN6 prolif 0 and VLA-4 inh -24.
`Cc1cc(OCC(=O)N(C)c2ccccc2)cc2c1C(=O)CC(C)(C)O2` gave CendR NRP1 mod 1, A3G deaminase 59*, APOBEC3A inh 2, MIN6 prolif 0, VLA-4 inh 0 and APOBEC3G confirm 1.
Screening CCCC(c1nnnn1CC1CCCO1)N1CCN(c2nc3ccccc3s2)CC1 (centres undefined) returned CendR NRP1 mod -5, A3G deaminase -6, APOBEC3A inh 2, MIN6 prolif 2 and VLA-4 inh 0.
`CCCc1c(C)c2c(C)[nH]nc2oc1=O` gave CendR NRP1 mod -9, A3G deaminase -2, APOBEC3A inh -2, MIN6 prolif -5 and VLA-4 inh 4.
For O=C(O)C1CC(c2ccc(F)cc2)=NO1 (centres undefined) the results were CendR NRP1 mod -12, A3G deaminase 74*, APOBEC3A inh 23, MIN6 prolif -1, VLA-4 inh 17, APOBEC3G confirm 73* and UDG ctr A3G 3.
Cc1nnc(NC(=O)C2CC(=O)N(c3ccc4c(c3)OCCO4)C2)s1 (centres undefined) was read as CendR NRP1 mod 7, A3G deaminase -4, APOBEC3A inh 0, MIN6 prolif -1 and VLA-4 inh 10.
`CCOC(=O)c1ccc(NC(=O)CSC2=NN3CCCC(=O)N=C3S2)cc1` gave CendR NRP1 mod 6, A3G deaminase -2, APOBEC3A inh 0, MIN6 prolif -3 and VLA-4 inh 10.
`COc1ccc2c(c1)c(C(C)=O)c(C)n2-c1ccc(C(C)=O)cc1` gave CendR NRP1 mod 2, A3G deaminase 3, APOBEC3A inh 4 and MIN6 prolif -1.
For O=C(COC(=O)c1cccc(F)c1)NC(=O)NCc1ccccc1 the results were CendR NRP1 mod 10, A3G deaminase -4, APOBEC3A inh 2, MIN6 prolif 4 and VLA-4 inh 19.
For CC(/C=N/n1c(-c2cccnc2)n[nH]c1=S)=C\c1ccco1 the results were CendR NRP1 mod -35, A3G deaminase 71*, APOBEC3A inh 15, MIN6 prolif -2, VLA-4 inh -3, APOBEC3G confirm 70* and UDG ctr A3G -2.
For O=c1[nH]c(SCc2n[nH]c(=S)n2-c2ccccc2)nc2ccccc12 the results were CendR NRP1 mod 1, A3G deaminase 60*, APOBEC3A inh -3, MIN6 prolif 1, VLA-4 inh 15, APOBEC3G confirm 86* and UDG ctr A3G -4.
Screening C=CCn1c(=O)c2ccccc2n2c(=S)[nH]nc12 returned CendR NRP1 mod 9, A3G deaminase 50*, APOBEC3A inh -7, MIN6 prolif 4, VLA-4 inh 40, APOBEC3G confirm 80* and UDG ctr A3G -3.
Screening CC(=O)c1ccc(NC(=O)c2ccc(NC(=O)c3ccco3)cc2)cc1 returned CendR NRP1 mod -12, A3G deaminase 57*, APOBEC3A inh 16, MIN6 prolif 0, VLA-4 inh -10, APOBEC3G confirm 57* and UDG ctr A3G 2.
Screening Cc1ccc(C(=O)NNC(=S)NC(=O)COc2ccccc2)cc1 returned CendR NRP1 mod -19, A3G deaminase 53*, APOBEC3A inh -4, MIN6 prolif -3, VLA-4 inh 5, APOBEC3G confirm 50* and UDG ctr A3G -4.
Screening CN(C)/C=C1\NC(=S)N(c2ccc(Cl)cc2)C1=O returned CendR NRP1 mod -12, A3G deaminase -1, APOBEC3A inh -1, MIN6 prolif 1 and VLA-4 inh -3.
For Oc1ccc(C(=S)N2CCN(c3cccc(Cl)c3)CC2)cc1 the results were CendR NRP1 mod 0, A3G deaminase 40*, APOBEC3A inh 4, MIN6 prolif -5, VLA-4 inh 28, APOBEC3G confirm 41* and UDG ctr A3G -2.
